PubChem BioAssay (NCI)
This is part of a sample that, as a whole, favours compounds with a hit. Of some 83,000 tested, about 20% had one in any assay.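 Plates (96-well) were seeded with cells, treated with compound at one concentration, and incubated for 48 hours before percent growth was determined.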 Unmarked numbers belong to inactive results. Calls of active or inactive are those of the source. Rule for the calls: active = growth percent below 10; inactive = the rest.

tested on: IGROV1 ovarian; assay: NCI-60 one-dose screen, 48 h (100 = growth as untreated, 0 = no growth, -100 = all killed); conditions: 10 µM unless noted

Compound	growth
COc1ccc(Cn2cc3c(c2-c2ccccc2)CCc2cnoc2-3)cc1OC	37.7%
Cc1ccc2c(O)c(O)cc(NC(C)CCCN)c2n1 (stereo not given)	86.3%
CC(C)(C)c1ccc([I+]c2ccc(C(C)(C)C)cc2)cc1	20.9%
COC(=O)/C(Br)=C/c1c[nH]c2ccc(Br)cc12	-17.7% (active)
COC(=O)c1ccc2[nH]c(O)c(C(=Nc3ccc(N(C)C(=O)CN4CCN(C)CC4)cc3)c3cccc(OC)c3)c2c1	1.75% (active)
C#CCCCCCCC[C@@H]1OC(=O)[C@H]([C@@H](C)CC)NC(=O)[C@@H]([C@@H](C)CC)NC(=O)CC(=O)[C@@H]1C	89.1%
COC(=O)c1ccc2[nH]c(O)c(C(=Nc3ccc(N(C)C(=O)CN4CCN(C)CC4)cc3)c3ccc(C)cc3)c2c1	1.53% (active)
COC(=O)C(C)[C@H]1CC[C@@H]2[C@]1(C)CC=C1[C@]23C=C[C@]2(C[C@@H](OC(C)=O)CC[C@]12C)C(C(=O)OC)C3C(=O)OC (stereo not given in full)	98.2%
Cc1nc2c(nnn2-c2ccccc2)c2nc(-c3ccccc3)oc(=O)c12	111%
CC(O)C(N)=O (stereo not given)	116%
Nc1nc2c(c3cnccc13)C(c1cccc(Cl)c1)Cc1cnccc1-2 (stereo not given)	35.9%
CC(=O)OCC1O[C@@H](OC(C)=O)[C@@H](NC(=O)NS(=O)(=O)c2ccccc2)C(OC(C)=O)[C@@H]1OC(C)=O (stereo not given in full)	108%
CCOC(=O)c1ccc2n1CCCc1cnc(NC(C)=O)nc1-2	107%
CCCCCCCCCCCCCCCCCC1=NCCN1CCNC(C)=O	91.1%
Clc1ccc(N/N=C(/c2ccccc2)c2ccccn2)nc1	22.5%
COc1ccc(-n2nnnc2-c2cn[nH]c2C(F)(F)F)cc1	-28.4% (active)
COc1cc2ncnc(-n3ncc4cc(NC(=O)Nc5ccc(Cl)c(Cl)c5)ccc43)c2cc1OC	-58.3% (active)
CCOC(=O)c1c(C)oc2ncnc(Nc3ccc(C(=O)NCCc4ccccc4)cc3)c12	102%
CC(=O)/C(=C/c1ccc(-c2ccccc2)cc1)C(=O)c1ccccc1	91%
N=C(N)c1ccc(-c2ccc(-c3ccc(F)cc3)s2)cc1	-69.8% (active)

Compound	growth
NC(=O)CC(NC(=O)COc1ccc(Cl)cc1Cl)C(=O)O (stereo not given)	109%
Cc1nc(NC(=O)NC2CCCCC2)sc1C(=O)NN	72.2%
CCOC(=O)C1=C(C(F)(F)F)NC(=S)NC1CN1C(=O)c2ccccc2C1=O (stereo not given)	104%
NC(=O)c1c(Nc2ccccc2)nn2cc(-c3nc4ccccc4s3)c(N)nc12	93.3%
O=C(/C=C/c1ccc(Br)cc1)c1ccccc1	87.3%
Cc1c(O)c(N=Nc2ccc(C(=O)O)c(O)c2)c2ccccc2c1O	-25.9% (active)
COc1ccc2c(c1)/C(=C/c1c(-c3cc(OC)c(OC)c(OC)c3)nc3sccn13)C(=O)N2	29.2%
CCOC(=O)c1cc(C(=O)c2ccc(Br)cc2)n2cc(C)cc(C)c12	102%
COc1cccc(Cn2cc3c(c2)-c2oncc2CC3)c1	20.1%
CCCCCSc1ccc2nc(NC(=O)OCC)sc2c1	46.2%
COc1ccc(C2C3(C#N)C(N)=NC(=C(C#N)C#N)C23C#N)cc1OC (stereo not given)	113%
CCCCCCCCCCCCCCCC[n+]1cccc(C#N)c1	69.2%
CC(C)OC(=O)c1ccc2n1CCCc1cnc(Nc3ccccc3)nc1-2	83.7%
COc1cc(Cn2ccc3c2-c2oncc2CC3)cc(OC)c1	26.2%
COC(=O)c1ccc(C(=Nc2ccc(N(C)C(=O)CN3CCN(C)CC3)cc2)c2c(O)[nH]c3ccc(C(=O)OC)cc23)cc1	5.1% (active)
COc1cccc2c1nc1cccc(OC)c1[n+]2[O-]	-73.4% (active)
CC(=O)NNC(=O)c1sc(NC(C)=O)nc1C	23.4%
CCOC(=O)NNc1[nH]c(-c2ccc(OC)cc2)cc1C#N	57.5%
COc1cc(N)c2nccc(C)c2c1OC	385%
CCOC(=O)c1c2c(cn1Cc1ccccc1)-c1oncc1CC2	101%
